Assay [1] in a line: qHTS for Inhibitors of Cell Surface uPA Generation: Validation Assay (AID 493164).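 Note: RAW 264.7 macrophage cells exposed to compound for 18 h.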 The method in brief: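 ATP-Lite luminescence read-out: ATP remains high when uPA activity-dependent LF translocation into the cytoplasm is blocked. RAW 264.7 cells, 18 h compound exposure at 37 C; 7-point titration, 2.45 nM to 38.3 uM final.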
The target of assay [2] is Galactokinase (Homo sapiens) (UniProt P51570). As to the kind of experiment: qHTS Validation Assay for Inhibitors of Human Galactokinase (GALK) (AID 493189). The method in brief: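 5 nM GALK / 100 uM galactose / 35 uM ATP, 20 mM HEPES pH8.0, 5 mM MgCl2, 60 mM NaCl, 1 mM DTT, 0.01% BSA (final). RT 1 h; Kinase-Glo Plus luminescence.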
In general terms: qHTS replaces the single test concentration by a dilution series.

A short description of assay [3]: Validation screen for small molecules that induce DNA re-replication in SW480 colon adenocarcinoma cells (AID 504364). Note: potency is the fitted concentration of half-maximal effect. The method in brief: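 Image-based DNA content read-out: Hoechst stain 40 min, total nuclear fluorescence intensity (ex 405 nm, em 500-530 nm) after 48 h compound exposure of 250 SW480 cells/well at 37 C, 5% CO2, versus DMSO vehicle.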
The target of assay [4] is Peptidyl-prolyl cis-trans isomerase NIMA-interacting 1 (Homo sapiens) (UniProt Q13526). As to the kind of experiment: qHTS Validation Assay to Find Inhibitors of Pin1 (AID 504536; active = well fitted inhibition curve with a large enough effect in the polarisation, with a control signal flat, not every such curve was filed as active; the % refers to the polarisation; note: potency is the fitted concentration of half-maximal effect). The method in brief: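 Fluorescence polarization competition: compounds (titration) displace HiFluor-488-labeled Pin1-1b peptide from Pin1 (0.3 uM final) in pH 7.5 HEPES buffer with DTT, 10 min at room temperature; %Activity normalized to no-enzyme wells, curves fitted.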

In assay [5] the target is Phosphoglycerate kinase, glycosomal (Trypanosoma brucei brucei) (UniProt P07378). As to the kind of experiment: qHTS Validation Assay to Find Inhibitors of Phosphoglycerate Kinase (AID 504547). The method in brief: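 In TEA buffer (100mM, pH 7.6) containing 5mM MgCl2 and 0.01% Tween-20, the GAPDH-coupled PGK reaction proceeded for 60 minutes at room temperature before a single luminescence reading using Kinase-Glo Plus.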

The target in assay [6] is phosphoglycerate mutase (Leishmania major) (UniProt Q4Q090). The assay can be described thus: qHTS Validation Assay to Find Inhibitors of Phosphoglycerate Mutase (AID 504548).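 Note: end-point luminescence from Kinase-GloPlus after the PGAM reaction; series mostly up to about 58 µM.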 The conditions noted are these: Potency: inhibition qHTS. The method in brief:
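L. major PGAM (1.25nM final) was added to substrate buffer and pinned compound, incubated 45 minutes at room temperature, then Kinase-GloPlus added; luminescence read after 10 minutes. Buffer: 100 mM TEA pH 7.6, 5 mM MgCl2, 0.01% Tween-20.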

The target in assay [7] is Ubiquitin carboxyl-terminal hydrolase 1 (Homo sapiens) (UniProt O94782). The assay can be described thus: Inhibitors of USP1/UAF1: Pilot qHTS (AID 504865). Note: nearly all actives have a fitted effect of over 35% in size. Note: potency is the fitted concentration of half-maximal effect. The method in brief:
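In 50mM HEPES pH 7.8 containing 0.5mM EDTA, 1mM TCEP, 0.1 mg/ml BSA and 0.01% Tween-20, 1nM USP1/UAF1 is exposed to compound for 15 min, then Ub-Rho (150nM final) is added and fluorescence is read over time.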

The nature of assay [8]: qHTS for Inhibitors of ATXN expression: Validation of Cytotoxic Assay (AID 588349). The method in brief:
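Cytotoxicity counter-screen: ATP-based luminescent viability (CellTiter Glo) after 72 hr exposure of HEK293 cells to a compound titration at 37 degrees C.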

A short description of assay [9]: qHTS for Inhibitors of ATXN expression: Validation (AID 588378). Note: series mostly up to about 57 µM; nearly all actives have a fitted effect of over 75% in size. The method in brief:
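Compounds were pinned onto attached HEK293 cells carrying an ATXN2-firefly luciferase construct and incubated 24 hrs at 37 degrees C. Each well then received a fluorescent viability reagent followed by luciferase substrate for end-point luminescence.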

Each structure is given as a SMILES string. Records with an inconclusive call do not appear. Calls of active or inactive are those of the source. Unless noted, calls come from the whole dose curve; as a rule, active = well fitted curve in the direction sought with a large enough effect; inconclusive = small, poorly fitted or top-dose-only effect, or another doubt; inactive = no such curve, though single readings can be large; an effect the other way counts as inactive or inconclusive.

Chain of Ubiquitin carboxyl-terminal hydrolase 1 (Homo sapiens) (O94782 whole entry, looked up): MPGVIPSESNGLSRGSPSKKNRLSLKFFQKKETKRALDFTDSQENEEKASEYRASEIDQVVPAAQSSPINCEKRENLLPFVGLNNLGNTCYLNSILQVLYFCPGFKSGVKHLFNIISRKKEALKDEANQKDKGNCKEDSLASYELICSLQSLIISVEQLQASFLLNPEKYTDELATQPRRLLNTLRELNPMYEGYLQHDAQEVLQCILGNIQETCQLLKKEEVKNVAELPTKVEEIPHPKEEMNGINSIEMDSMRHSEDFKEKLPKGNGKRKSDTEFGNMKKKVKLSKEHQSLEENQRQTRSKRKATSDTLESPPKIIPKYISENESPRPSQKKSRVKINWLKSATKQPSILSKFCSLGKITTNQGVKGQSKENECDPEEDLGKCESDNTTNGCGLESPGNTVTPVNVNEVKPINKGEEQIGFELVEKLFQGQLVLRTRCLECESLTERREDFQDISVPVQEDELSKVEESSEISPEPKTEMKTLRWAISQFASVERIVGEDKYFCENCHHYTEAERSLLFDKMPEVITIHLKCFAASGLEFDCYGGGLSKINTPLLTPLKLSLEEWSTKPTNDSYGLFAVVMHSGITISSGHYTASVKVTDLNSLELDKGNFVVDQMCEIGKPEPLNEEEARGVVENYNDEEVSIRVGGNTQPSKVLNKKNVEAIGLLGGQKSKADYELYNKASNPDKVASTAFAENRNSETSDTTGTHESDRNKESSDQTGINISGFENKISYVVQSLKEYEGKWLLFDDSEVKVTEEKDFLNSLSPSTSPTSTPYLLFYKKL
Chain of Galactokinase (Homo sapiens) (P51570 whole entry, looked up): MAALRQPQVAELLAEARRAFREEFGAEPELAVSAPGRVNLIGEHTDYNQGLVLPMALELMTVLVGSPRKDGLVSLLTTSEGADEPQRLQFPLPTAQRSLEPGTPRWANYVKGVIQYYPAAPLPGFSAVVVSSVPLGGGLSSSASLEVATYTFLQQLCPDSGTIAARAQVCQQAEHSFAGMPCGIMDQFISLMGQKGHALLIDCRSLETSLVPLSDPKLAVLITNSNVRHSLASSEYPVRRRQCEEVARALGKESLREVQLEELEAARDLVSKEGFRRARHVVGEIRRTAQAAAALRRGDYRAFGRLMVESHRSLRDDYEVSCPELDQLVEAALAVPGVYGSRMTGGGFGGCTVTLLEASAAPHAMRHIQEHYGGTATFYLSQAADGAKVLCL
Chain of Phosphoglycerate kinase, glycosomal (Trypanosoma brucei brucei) (P07378 whole entry, looked up): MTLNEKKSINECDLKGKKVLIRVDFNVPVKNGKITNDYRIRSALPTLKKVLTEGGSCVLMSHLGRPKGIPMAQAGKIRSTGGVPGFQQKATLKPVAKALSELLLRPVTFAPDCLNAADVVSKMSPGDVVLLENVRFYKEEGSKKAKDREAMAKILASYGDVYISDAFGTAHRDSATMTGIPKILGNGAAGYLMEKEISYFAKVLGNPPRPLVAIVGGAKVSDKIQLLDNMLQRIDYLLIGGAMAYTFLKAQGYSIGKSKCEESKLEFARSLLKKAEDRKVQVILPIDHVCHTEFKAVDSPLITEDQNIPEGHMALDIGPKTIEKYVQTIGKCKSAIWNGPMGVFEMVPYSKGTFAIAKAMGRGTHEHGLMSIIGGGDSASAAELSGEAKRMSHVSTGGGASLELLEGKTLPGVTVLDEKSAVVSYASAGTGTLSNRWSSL
Chain of phosphoglycerate mutase (Leishmania major) (Q4Q090 1-553): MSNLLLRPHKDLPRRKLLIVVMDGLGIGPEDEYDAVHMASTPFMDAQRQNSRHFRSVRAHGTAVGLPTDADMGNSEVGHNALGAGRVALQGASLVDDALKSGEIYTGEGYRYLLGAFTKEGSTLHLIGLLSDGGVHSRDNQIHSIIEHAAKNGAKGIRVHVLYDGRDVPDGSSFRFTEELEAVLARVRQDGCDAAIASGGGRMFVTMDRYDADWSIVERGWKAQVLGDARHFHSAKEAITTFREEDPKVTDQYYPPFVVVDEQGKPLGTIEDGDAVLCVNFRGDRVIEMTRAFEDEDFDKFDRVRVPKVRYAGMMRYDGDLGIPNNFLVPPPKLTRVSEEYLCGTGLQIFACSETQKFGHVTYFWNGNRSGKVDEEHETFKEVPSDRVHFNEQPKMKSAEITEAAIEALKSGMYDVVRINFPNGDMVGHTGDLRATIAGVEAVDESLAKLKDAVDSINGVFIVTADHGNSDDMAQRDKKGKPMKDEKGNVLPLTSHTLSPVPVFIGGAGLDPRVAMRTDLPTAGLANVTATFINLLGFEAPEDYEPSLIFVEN
Chain of Peptidyl-prolyl cis-trans isomerase NIMA-interacting 1 (Homo sapiens) (Q13526 whole entry, looked up): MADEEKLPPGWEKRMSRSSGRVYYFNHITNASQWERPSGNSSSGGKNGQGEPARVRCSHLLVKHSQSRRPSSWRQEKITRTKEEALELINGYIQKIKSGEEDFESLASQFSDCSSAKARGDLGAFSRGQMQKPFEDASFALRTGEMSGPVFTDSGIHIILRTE

Regarding `COc1ccc2c(c1)c(CC(=O)O)c(C)n2Cc1ccc(Cl)cc1`, the compound was classed as inactive in assay [1]. For the same compound, the Potency result in assay [2], in assay [3], in assay [4], in assay [5], in [6] and in [7] was “inactive” throughout. For the same compound, the Potency result in assay [8] and in [9] was “inactive” throughout.

For the compound `CCCn1c(=O)c2c(ncn2C)n(CCC)c1=O`, the result in assay [1] was inactive. Moreover, the Potency result in [2], in assay [3], in assay [4], in [5], in [6] and in [7] was “inactive” throughout. In addition, the Potency result in assay [8] and in [9] was “inactive” throughout.

For the compound `CCC(=O)N1CCN(C(=O)c2ccccc2)CC1`, the outcome in assay [1] was inactive. Further, the Potency result in [2], in [3], in assay [4], in assay [5], in assay [6] and in assay [7] was “inactive” each time. Further, the Potency result in [8] and in assay [9] was “inactive” each time.

Consider `O=C(O)[C@H]1NCCC[C@H]1C(=O)O`, for which, in [1], the call was inactive. In addition, the Potency entry in assay [2], in assay [3], in assay [4], in assay [5], in assay [6] and in assay [7] was “inactive” in each case. The Potency result in [8] and in assay [9] was “inactive” in each case.

Regarding `NC(N)=N[C@@H](CCC(=O)O)C(=O)O`, in assay [1], the compound was classed as inactive. Besides, the Potency entry in assay [2], in [3], in assay [4], in assay [5], in [6] and in assay [7] was “inactive” each time. The Potency result in assay [8] and in assay [9] was “inactive” in each case.

Turning to `CCC1(O)CC2CN(CCc3c([nH]c4ccccc34)[C@@](C(=O)OC)(c3cc4c(cc3OC)N(C)C3[C@]45CCN4CC=C[C@@](CC)([C@@H](OC(C)=O)[C@]3(O)C(=O)OC)[C@H]45)C2)C1` (stereo not given in full), the compound was called inactive in assay [1]. Further, the Potency entry in [2], in assay [4], in [5], in assay [6] and in assay [7] was “inactive” throughout. The Potency in [3] was 0.0206 µM (active).

Regarding `CC(=O)[C@H]1CCC2C3CC=C4C[C@@H](OS(=O)(=O)O)CC[C@]4(C)C3CC[C@@]21C` (stereo not given in full), the call in [1] was inactive. The Potency entry in [2], in [3], in assay [4], in assay [5], in assay [6] and in assay [7] was “inactive” in each case. The Potency entry in assay [8] and in assay [9] was “inactive” throughout.

As for `NC1(C(=O)O)CC1`, the result in assay [1] was inactive. Further, the Potency entry in assay [2], in [3], in assay [4], in [5], in assay [6] and in [7] was “inactive” throughout. The Potency result in assay [8] and in assay [9] was “inactive” throughout.

Consider `N=C(N)c1ccccc1`, for which, in [1], the compound was called inactive. In addition, the Potency result in assay [2], in assay [3], in [4], in [5], in [6] and in assay [7] was “inactive” in each case. The Potency result in [8] and in assay [9] was “inactive” each time.

For the compound `CN(C)CCC(c1ccc(Br)cc1)c1ccccn1` (stereo not given), in assay [1], the call was inactive. Further, the Potency result in [2], in assay [3], in [4], in [5], in [6] and in assay [7] was “inactive” in each case. The Potency result in assay [8] was “inactive”.

As to `CCCCCC(O)CCCC(=O)O` (stereo not given), the compound was classed as inactive in [1]. For the same compound, the Potency entry in assay [2], in assay [3], in [4], in assay [5], in assay [6] and in assay [7] was “inactive” each time. In addition, the Potency entry in assay [8] and in [9] was “inactive” each time.

As to `CC(C)(C)NCC(O)COc1cccc2[nH]c(=O)[nH]c12` (stereo not given), the call in [1] was inactive. In addition, the Potency result in assay [2], in assay [3], in assay [4], in [5], in assay [6] and in assay [7] was “inactive” throughout. Besides, the Potency entry in assay [8] and in [9] was “inactive” in each case.

For `N[C@@H](Cc1ccc(O)c(I)c1)C(=O)O`, in assay [1], the result was inactive. Moreover, the Potency entry in assay [2], in [3], in assay [4], in [5], in assay [6] and in [7] was “inactive” each time. For the same compound, the Potency result in assay [8] and in assay [9] was “inactive” each time.

Consider `NC1(C(=O)O)CCCCC1`, for which, in [1], the call was inactive. The Potency result in [2], in [3], in assay [4], in [5], in [6] and in assay [7] was “inactive” throughout. Further, the Potency entry in assay [8] and in [9] was “inactive” in each case.

Take `CC1C(=O)N(C)C(=O)c2nc[nH]c21` (stereo not given): in assay [1], the outcome was inactive. In addition, the Potency entry in assay [2], in assay [3], in assay [4], in assay [5], in assay [6] and in assay [7] was “inactive” each time. Also, the Potency entry in assay [8] and in [9] was “inactive” in each case.

In the case of `Nc1ccc(-c2nc3ccc(-c4nc5ccc(N)cc5[nH]4)cc3[nH]2)cc1`, in [1], the outcome was inactive. The Potency entry in assay [2], in [3], in assay [4], in assay [5], in assay [6] and in assay [8] was “inactive” in each case. In assay [9], the Potency result is “inactive”. In assay [7], the Potency is 50.1 µM (active).

Regarding `C#CCn1c(=O)c2c(ncn2C)n(C)c1=O`, in [1], the call was inactive. Moreover, the Potency result in [2], in assay [3], in [4], in assay [5], in assay [6] and in assay [7] was “inactive” each time. Moreover, the Potency result in assay [8] and in assay [9] was “inactive” throughout.

With `NC(=O)c1cc[n+](CC2=C(C(=O)O)N3C(=O)[C@@H](NC(=O)[C@@H](c4ccccc4)S(=O)(=O)[O-])[C@H]3SC2)cc1`, the outcome in [1] was inactive. The Potency result in assay [2], in assay [3], in assay [5], in assay [6], in assay [7] and in assay [8] was “inactive” in each case. In [9], the Potency entry is “inactive”. The Potency in assay [4] was 9.53 µM (active).

Take `COc1ccccc1N1CCN(CCCNc2c(C)c(=O)n(C)c(=O)n2C)CC1`: in [1], the compound was called inactive. Moreover, the Potency result in assay [2], in assay [3], in assay [4], in [5], in assay [6] and in assay [7] was “inactive” in each case. The Potency entry in assay [8] and in assay [9] was “inactive” each time.

As to `NCCCCN`, the compound was called inactive in assay [1]. In addition, the Potency result in [2], in assay [3], in assay [4], in assay [5], in assay [6] and in assay [7] was “inactive” throughout. Moreover, the Potency result in assay [8] and in assay [9] was “inactive” in each case.

As to `Cc1ccc2c(c1)C(N1CCN(C)CC1)=Nc1cccnc1N2`, the outcome in assay [1] was inactive. For the same compound, the Potency entry in assay [2], in assay [3], in assay [4], in assay [5], in assay [6] and in [7] was “inactive” in each case. Further, the Potency entry in assay [8] and in assay [9] was “inactive” each time.

As to `COc1ccc(-c2ccc(N)[n+](CCCC(=O)O)n2)cc1`, the compound was called inactive in assay [1]. Also, the Potency entry in assay [2], in [3], in assay [4], in assay [5], in [6] and in assay [7] was “inactive” in each case. Also, the Potency entry in [8] and in [9] was “inactive” throughout.

On to `c1ccc2c(c1)CC(N1CCN(c3cccc4c3OCCO4)CC1)C2`, for which, in [1], the result was inactive. Besides, the Potency result in assay [2], in assay [3], in assay [4], in assay [5], in [6] and in [7] was “inactive” throughout. Further, the Potency entry in assay [8] and in [9] was “inactive” throughout.

Take `Oc1ccc(Cn2cc[nH]c2=S)cc1`: the compound was classed as inactive in [1]. In addition, the Potency entry in assay [2], in assay [3], in assay [4], in assay [5], in [6] and in [7] was “inactive” in each case. The Potency result in assay [8] and in assay [9] was “inactive” each time.

Turning to `N=S(=O)(O)Cc1noc2ccccc12`, the result in assay [1] was inactive. For the same compound, the Potency result in [2], in assay [3], in assay [4], in assay [5], in assay [6] and in assay [7] was “inactive” in each case. The Potency result in assay [8] and in assay [9] was “inactive” each time.

For `CCN(c1nc(N)c(C(=O)N=C(N)N)nc1Cl)C(C)C`, the call in [1] was inactive. Further, the Potency entry in assay [2], in [3], in [4], in assay [5], in assay [6] and in assay [7] was “inactive” in each case. The Potency entry in assay [8] and in assay [9] was “inactive” in each case.

Take `O=C(c1ccc2c(c1)OCCO2)N1CCCCC1`: the compound was classed as inactive in assay [1]. The Potency entry in assay [2], in [3], in assay [4], in assay [5], in [6] and in assay [7] was “inactive” in each case. Further, the Potency entry in assay [8] and in assay [9] was “inactive” in each case.
